# In PubChem BioAssay AID2685 (National Center for Advancing Translational Sciences (NCATS), 2010):
# About 2,100 (0.66%) of roughly 320,000 compounds were called active. Not shown: some 53% with an inconclusive outcome. The call rests on the fitted dose curve; in most records, active means well fitted inhibition curve with a large enough effect in the signal ratio, with a control signal flat (not every such curve was filed as active); inconclusive means small, poorly fitted or top-dose-only effect, or effect the other way, or a change in a side signal; inactive means flat fitted curve, though single readings scatter; the % refers to the signal ratio. For the sample, actives were picked, then their nearest neighbours and some compounds at random.
# Experiment: qHTS Assay for Lipid Storage Modulators in Drosophila S3 Cells;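 on cell number change: cells counted by Cell Tracker Red CMTPX staining in the red channel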; on lipid storage change, negative = inhibition: on the % scale 0 is the no-effect control and ±100 the full control effect
# Settings: BODIPY lipid droplet fluorescence, 18-24 h, cells fed with added oleic acid; cell number change: measured here: cell count max response; series mostly up to 46.1 µM; lipid storage change, negative = inhibition: at the top concentration
# In short: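 Laser-scanning cytometry quantifies lipid droplet accumulation (500–530 nm total intensity; droplet/cell object ratio) in oleic acid-fed (400 uM added) Drosophila S3 cells treated with a concentration series. 20 uM Triacsin C defined 100% inhibition.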
# Potency means the concentration at half of the fitted maximal effect.
SMILES,"lipid storage change, negative = inhibition",cell number change,Potency,outcome
CN1CCN(S(=O)(=O)c2ccc(Nc3cccc(Cl)c3)c([N+](=O)[O-])c2)CC1,10.8% (inactive),8.16%,,
CSC1=NCCN1C(=O)C12CC3CC(CC(C3)C1)C2,,-43.3%,1.3 µM (active),
COc1ccc(S(=O)(=O)Oc2cccc(C(=S)N3CCOCC3)c2)cc1,,-15.5%,,inactive
O=C(Nc1cccc(Cl)c1)c1cc2c(=O)n3ccccc3nc2s1,-9.52% (inactive),1.29%,,
COc1cc(C=O)ccc1OC(=O)c1ccncc1,2.65% (inactive),-18.5%,,
Cc1cnc(C(=O)OCC(=O)NCCCc2ccccc2)cn1,,-37.4%,5.17 µM (active),
Cc1ccccc1-n1ncc2c1CC(C)(C)CC2NC(=O)CCN1CCCCC1=O (configuration not stated),-16.5% (inactive),-9.29%,,
O=C(NCCc1ccccc1)C(=O)NN=C1CCCC1,,6%,29.1 µM (active),
CC(=O)Nc1ccc(S(=O)(=O)N(C#N)c2nc(N(C)C)nc(N(C)C)n2)cc1,0.237% (inactive),-23%,,
Cc1ccc(OCCOC(=O)c2cc(S(=O)(=O)N3CCCCC3)ccc2N2CCOCC2)cc1,,-27%,5.17 µM (active),
CCCc1c(O)nc(SCC(=O)O)[nH]c1=O,23.9% (inactive),-0.742%,,
Cc1nc(SCC(=O)NC(=O)NCCC(C)C)c2c(-c3cccs3)csc2n1,3.29% (inactive),8.46%,,
O=C(O)/C=C/C(=O)NC1CCC(CC2CCC(NC(=O)/C=C/C(=O)O)CC2)CC1 (configuration not stated),5.98% (inactive),16.5%,,
COc1cc(NC(=O)c2ccccc2Cl)ccc1NC(=O)c1cccs1,-3.53% (inactive),16.4%,,
O=C1OCCC1Sc1nnc(-c2cccc(Br)c2)o1 (configuration not stated),,-11.2%,20.6 µM (active),
c1ccc(Cc2cc[n+](Cc3ccccn3)cc2)cc1,4.93% (inactive),3.79%,,
CCCNC(=O)Cn1cnc2sc(C(=O)N3CCN(CCC)CC3)c(C)c2c1=O,,-2.16%,32.6 µM (active),
COC(=O)c1ccc(-c2nc(O)c(C)s2)cc1,,,,inactive
O=C(CCC(=O)N1CCOc2ccccc21)Nc1cc(F)ccc1F,-28.3% (inactive),-2.02%,,
O=C(O)CCC(=O)N1N=C(c2ccco2)CC1c1cccs1 (configuration not stated),-9.03% (inactive),-1.36%,,
CC(=O)N1N=C(c2ccccc2OC(=O)/C=C/c2ccccc2)CC1c1ccccc1 (configuration not stated),-2.65% (inactive),,,
COc1ccc(C(=O)N2CCN(Cc3cc(OC)ccc3OC)CC2)cc1,-14.3% (inactive),-3.67%,,
CC(=O)Nc1cccc(Oc2ccc3c(c2)C(=O)NC3=O)c1,-10.3% (inactive),-4.38%,,
CS(=O)(=O)N(CC(=O)NCC1CCCO1)c1ccc(F)c(Cl)c1 (configuration not stated),,-13%,14.6 µM (active),

SMILES,"lipid storage change, negative = inhibition",cell number change,Potency,outcome
O=C(OCCCN=C1NS(=O)(=O)c2ccccc21)c1ccc(F)cc1,,-17.4%,,inactive
O=C(NC1CCN(C(=O)NCc2ccccc2)CC1)c1cccc(F)c1,,11.7%,29.1 µM (active),
CNCc1ccccc1OCC(=O)Nc1ccccc1,-4.97% (inactive),-38.8%,,
CCN(CC)CC(=O)N1c2ccccc2Oc2c(c(=O)n(C)c(=O)n2C)C1c1cccc([N+](=O)[O-])c1 (configuration not stated),,16%,,inactive
COc1ccc(C2C3=C(CC(C)(C)CC3=O)N(CC(=O)O)C3=C2C(=O)CC(C)(C)C3)cc1OC,2.8% (inactive),-17.9%,,
Cc1ccc2c(n1)CC(C)(C)C/C2=N\O,2.92% (inactive),3.94%,,
CC1Cc2cc(/C(O)=C3/C(=O)C(=O)N(CC4CCCO4)C3c3ccco3)ccc2O1 (configuration not stated),8.54% (inactive),9.06%,,
CC(=O)Nc1ccc(S(=O)(=O)N2CCN=C2SCc2cccnc2)cc1,-0.0501% (inactive),-0.745%,,
Cc1nnc(SCC(=O)NNC(=O)c2ccccc2)n1-c1ccccc1,-11.8% (inactive),,,
CC(=O)c1sc2nsc(SCCN3CCCC3)c2c1N,-4.12% (inactive),7.13%,,
COc1ccc(C(=O)COC(=O)CNC(=O)c2ccc(OC)cc2)cc1,,,,inactive
CC(C)=CC(=O)O[C@@H]1Cc2cc3ccc(=O)oc3cc2OC1(C)C,13.2% (inactive),-1.68%,,
Cc1ccc(-c2cc(C(F)(F)F)n3ncc(C(=O)O)c3n2)cc1,-0.719% (inactive),-10.1%,,
COCCNc1nnc(Cc2ccc(Cl)cc2)c(=O)[nH]1,-2.21% (inactive),-0.278%,,
Cc1cc(Cl)ccc1NC(=O)CN1CCN(C(=O)c2ccco2)CC1,,2.78%,4.61 µM (active),
COc1ccc(C(=O)NNC(=S)NC(=O)c2ccco2)cc1,-27% (inactive),1.44%,,
Cc1ccc(NC(=O)c2cccs2)cc1NC(=O)c1cccc(F)c1,,9.07%,,inactive
COc1ccc(CNS(=O)(=O)c2ccc3c(c2)N(C(C)=O)CC(C)S3)cc1 (configuration not stated),,-3.12%,,inactive
CC(C)(C)C(=O)C1=C(O)C(=O)N(Cc2ccccc2)C1c1ccccc1F (configuration not stated),19.2% (inactive),0.73%,,
O=C(O)/C=C/C(=O)NCc1ccccn1,-9.56% (inactive),-7.29%,,
O=C(NN(CC(O)COc1ccccc1)CC(O)COc1ccccc1)c1ccccc1 (configuration not stated),-2.08% (inactive),-5.14%,,
Cc1ccc(S(=O)(=O)C2(C(=O)N3CCN(c4ccccc4F)CC3)CC2)cc1,,-5.26%,0.731 µM (active),
COC(=O)[C@H](CC(C)C)NC(=O)N1CCCCC1C (some centres not stated),-12.3% (inactive),-11.4%,,
CCc1ccc(NC(=S)N2CCC(NC(=O)c3ccccc3OC)CC2)cc1,-7.78% (inactive),12.5%,,
